High-throughput results (PubChem)
eIF4H inh = human eIF4H binding inhibitors, primary screen, translation initiation inhibitor project, biochemical, uHTS, fluorescence polarization | Eukaryotic translation initiation factor 4H (Homo sapiens), Q15056 | eIF4H fluorescence polarization binding assay | inhibition, % at 35 µM | 0.94% of 290,000 active | AID 2012, 2009;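 note: calls also rest on retests at 20 µM and on dose response follow-up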
PABP FP inh = PABP poly(A) RNA binding inhibitors, primary screen, biochemical, fluorescence polarization, uHTS. Polyadenylate-binding protein 1 (Homo sapiens), P11940. calls only at 35 µM. 1% of 290,000 active. AID 2014, 2009;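 note: calls also rest on retests at 20 µM and on dose response follow-up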
eIF4E-4G inh = eIF4E–eIF4G protein interaction inhibitors, primary screen, biochemical, uHTS, TR-FRET, eIF4GI fragment. Eukaryotic translation initiation factor 4E (Mus musculus) + Eukaryotic translation …. TR-FRET eIF4E-eIF4GI(517-606) binding, 2 h. inhibition, % at 21.7 µM. 0.37% of 220,000 active. AID 782, 2007;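 active = inhibition above about 30%, limit read from the data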;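 note: 0% = full FRET control wells and 100% = background wells lacking eIF4GI fragment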
MLLE-PAM2 inh = inhibitors of PABP1 MLLE–PAM2 peptide binding, primary screen, biochemical, fluorescence polarization, FITC-PAM2, GST-MLLE. Polyadenylate-binding protein 1 (Homo sapiens), P11940. 0.36% of 360,000 active. inhibition, % at 20 µM. AID 588489, 2011; in the data active = inhibition above about 35%, passing the limit was not always enough;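 note: plate controls were DMSO wells with GST-MLLE for no effect and wells lacking GST-MLLE protein for full effect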
14-3-3 Bad PPI = inhibitors of 14-3-3 zeta/Bad binding, primary screen, biochemical, TR-FRET, bovine 14-3-3 zeta. 0.71% of 220,000 active. AID 781, 2007. inhibition, % at 21.7 µM. TR-FRET 14-3-3zeta/Dy647-pBad peptide displacement, 1 h;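 active = inhibition above about 70%, limit read from the data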;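 note: 0% = full 14-3-3 plus peptide FRET controls and 100% = background without 14-3-3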
Numbers without * were called inactive; [ ] = dose if it differs, or a comment. Hits are enriched below; roughly 1.9% of the tested compounds scored in any of these assays. Unless noted, the rule behind the calls is not given here.

For COc1ccc(C(=O)C(c2ccccc2)N2CCOCC2)cc1 (centres undefined) the results were eIF4H inh 3, PABP FP inh inactive, eIF4E-4G inh -11, MLLE-PAM2 inh 4 and 14-3-3 Bad PPI 71*.
COc1ccc2c(c1)c(=O)oc1c(C)c(OCc3cc(C(=O)O)oc3C)ccc12 was read as eIF4H inh 84, PABP FP inh active, eIF4E-4G inh 12, MLLE-PAM2 inh 2 and 14-3-3 Bad PPI 4.
Screening CC(CCCC(C)(C)O)CC1C2=C(CCCC2=O)OC2=C1C(=O)CCC2 (centres undefined) returned eIF4H inh 2, PABP FP inh inactive, eIF4E-4G inh 0, MLLE-PAM2 inh 2 and 14-3-3 Bad PPI -8.
`COc1c(C=O)cc2c3c1CCCN3CCC2` gave eIF4H inh 0, PABP FP inh inactive and MLLE-PAM2 inh -8.
`Cc1ccccc1N=C1NC(=O)/C(=C/c2cccn2-c2cccc(C(=O)O)c2)S1` gave eIF4H inh 98*, PABP FP inh inactive, eIF4E-4G inh 14 and 14-3-3 Bad PPI 26.
CSc1ccccc1OCc1cc(C(=O)N[C@H]2CCCCNC2=O)no1 was read as eIF4H inh -8, PABP FP inh inactive and MLLE-PAM2 inh 11.
COc1ccccc1NC(C)=[N+](C)CCNS(=O)(=O)c1ccc(Cl)cc1 was read as eIF4H inh 0, PABP FP inh active and MLLE-PAM2 inh -29.
Screening COc1ccc([C@@H]2[C@@H]3C(=O)N(C(C)(C)C)C(=O)[C@@H]3[C@]3(C)C(=O)N(c4cccc(Br)c4)C(=O)N23)cc1 returned eIF4H inh 7, PABP FP inh inactive and MLLE-PAM2 inh -3.
Screening CC(C)c1ccc(NC(=O)CCCN2C(=S)NC(C)(C)CC2C)cc1 (centres undefined) returned eIF4H inh -6, PABP FP inh inactive, eIF4E-4G inh -2, MLLE-PAM2 inh -85 and 14-3-3 Bad PPI 1.
For O=C1/C(=C\c2ccco2)SC(=S)N1C1CCCCC1 the results were eIF4H inh 57* and PABP FP inh inactive.
For NC(N)=N/N=C/c1ccc(OS(=O)(=O)c2ccccc2)cc1 the results were eIF4H inh active, PABP FP inh inactive, eIF4E-4G inh 3, MLLE-PAM2 inh -14 and 14-3-3 Bad PPI -1.
Screening C=CCOc1ccccc1C1C2=C(CC(C)(C)CC2=O)Nc2c1c(=O)n(C)c(=O)n2C (centres undefined) returned eIF4H inh 2, PABP FP inh inactive, eIF4E-4G inh -2, MLLE-PAM2 inh -7 and 14-3-3 Bad PPI -8.
COc1ccc(-n2nc3ccc(N)cc3n2)cc1Cl was read as eIF4H inh 55*, PABP FP inh active and MLLE-PAM2 inh -8.
For COc1cc(C(=O)NS(=O)(=O)c2ccccc2C)ccc1Cc1cn(C)c2ccc(NC(=O)OC3CCCC3)cc12 the results were eIF4H inh 45*, PABP FP inh inactive, eIF4E-4G inh 17 and 14-3-3 Bad PPI 5.
`COc1ccc(OC)c(/C=N/NC(=O)CCc2ccc(O)c(O)c2)c1` gave eIF4H inh 21*, PABP FP inh active, eIF4E-4G inh 3, MLLE-PAM2 inh 6 and 14-3-3 Bad PPI 0.
Cc1ccc(NC(=O)Cn2c(O)c(N=NC(=O)c3cc4ccccc4cc3O)c3ccccc32)cc1 was read as eIF4H inh 36, PABP FP inh inactive, eIF4E-4G inh 28, MLLE-PAM2 inh 3 and 14-3-3 Bad PPI 82*[fluorescence artefact?].
Screening Cc1nc(C)c(/C(O)=C\c2nc3ccc([N+](=O)[O-])cc3oc2=O)o1 returned eIF4H inh 20, PABP FP inh inactive, eIF4E-4G inh -6, MLLE-PAM2 inh -3 and 14-3-3 Bad PPI 1.
COc1ccc(CCNC(=O)c2ccc(S(=O)(=O)N3CCCCC3)cc2)cc1 was read as MLLE-PAM2 inh 17.
Cc1cc2cc(CNC(=S)Nc3ccc(OC(F)F)cc3)ccc2n1C was read as eIF4H inh 75*, PABP FP inh active, eIF4E-4G inh 0, MLLE-PAM2 inh 39* and 14-3-3 Bad PPI -12.
`CCn1c(SCC(=O)Nc2ccc(N3CCOCC3)cc2)nnc1-c1ccco1` gave MLLE-PAM2 inh -3.
